An excerpt weighted towards active compounds, which were near 12% of everything screened.
BAZ2B inh: inhibitors of human BAZ2B bromodomain | AID 504333 | Potency, µM (series often up to 114 µM), most hits filed as inhibitors | Q9UIF8 | AlphaScreen BAZ2B-H3K14Ac peptide displacement | hit rate 4.4% among 360,000; further: nearly all actives have a fitted effect of over 60% in size
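AlphaScreen displacement of biotin-H3(5-23)K14Ac peptide (50 nM final) from BAZ2B (50 nM final) in PBS pH 7.4, 0.01% Tween-20; complex preformed 30 min RT, then compounds (top 110 uM) 30 min RT, beads 20 min dark.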
HP1b chromo inh: HP1-beta chromodomain-methylated histone interaction inhibition. P83916. AlphaScreen HP1-beta / biotin-H3K9me3 peptide binding. Potency, µM (doses to about 114 µM), usual class: inhibitors. hit rate 0.56% among 390,000. AID 540317; further: nearly all actives have a fitted effect of over 70% in size
Target sequence (P83916 whole entry, looked up): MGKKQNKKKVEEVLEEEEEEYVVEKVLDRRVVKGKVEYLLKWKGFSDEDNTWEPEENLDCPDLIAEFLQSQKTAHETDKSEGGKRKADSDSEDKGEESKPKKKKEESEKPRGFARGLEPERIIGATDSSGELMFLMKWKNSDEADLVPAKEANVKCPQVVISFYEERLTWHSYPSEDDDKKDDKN
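AlphaScreen: HP1-beta (50 nM) preformed 30 min with biotin-H3(1-18)K9me3 peptide (50 nM) in PBS pH 7.4, 0.01% Tween-20. Compound added for 30 min at RT, then streptavidin donor/nickel chelate acceptor beads (10 ug/mL) for 30 min.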
PLK1 PBD inh: inhibitors of human PLK1 polo-box domain binding; hit rate 2.8% among 360,000; Plk1 PBD binding of FITC phosphopeptide, fluorescence polarization; P53350; Potency, µM, usual class: inhibitors; further: series mostly up to about 57 µM; nearly all actives have a fitted effect of over 65% in size
JMJD2A Tudor: blocks the human JMJD2A Tudor domain | hit rate 4.4% among 390,000 | AlphaScreen JMJD2A-Tudor / H3K4me3 peptide binding | Potency, µM (titrated, usually from 114 µM), hits mostly inhibitors; further: nearly all actives have a fitted effect of over 50% in size
G9a inh: blocks human histone lysine methyltransferase G9a; G9a H3K9 monomethylation, AlphaScreen, 2 h; Potency, µM (doses to about 102 µM), hits mostly inhibitors; hit rate 8.8% among 350,000; further: nearly all actives have a fitted effect of over 75% in size
Target sequence (Q96KQ7 913-1193 limits assumed): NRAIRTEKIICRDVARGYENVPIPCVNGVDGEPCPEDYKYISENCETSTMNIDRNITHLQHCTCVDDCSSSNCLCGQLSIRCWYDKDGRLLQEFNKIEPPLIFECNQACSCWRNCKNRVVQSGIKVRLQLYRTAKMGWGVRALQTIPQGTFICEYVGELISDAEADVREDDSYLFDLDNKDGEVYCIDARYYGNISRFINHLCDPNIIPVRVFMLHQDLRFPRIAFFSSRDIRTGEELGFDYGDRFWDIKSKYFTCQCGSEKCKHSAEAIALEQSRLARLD
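AlphaScreen detection with an anti-monomethyl H3K9 antibody quantified product after a 2 h room-temperature reaction containing 500 nM biotinylated H3K9 peptide, 20 µM SAM and 20 nM enzyme, which had been preincubated 15 min with compound.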
PI5P4K alpha inh: inhibitors of human PI5P4K alpha | P48426 | PI5P4Kalpha enzyme, ADP-Glo luminescence, 60 min; active compounds read low | max response, % | hit rate 1.2% among 330,000; active means max response of -50% or lower; inconclusive means between -30% and -50%; inactive means -30% or higher; further: value at the top dose of about 77 µM
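Quantitative HTS of the MLSMR library against PI5P4Kalpha with substrate. ATP added last at 5 microM final; room temperature, 60 minutes. Remaining ATP depleted, ADP converted and read as luminescence.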
A number is an active result; 0 = inactive; ? = inconclusive; - = no result given; ! = a repeat was not active; [ ] = dose if it differs, or a comment. Unless noted, the call rests on the fitted dose curve; in most records, active means well fitted curve in the direction sought with a large enough effect; inconclusive means small, poorly fitted or top-dose-only effect, or another doubt; inactive means no such curve, though single readings can be large; an effect the other way counts as inactive or inconclusive.

SMILES	BAZ2B inh	HP1b chromo inh	PLK1 PBD inh	JMJD2A Tudor	G9a inh	PI5P4K alpha inh
Cc1ccc(Cn2ncc3c(NN)ncnc32)cc1	50µM	0	0	?	?	0
CCn1c(C2CCN(S(=O)(=O)c3ccc(OC)cc3)CC2)n[nH]c1=S	0	0	0	6.31µM	14.1µM	0
COc1ccc(OS(=O)(=O)c2c(C)noc2C)cc1	0	0	0	0	0	0
CCc1nc(N2CCOCC2)c(C#N)c2c1CCCC2	0	0	0	0	0	0
O=C(O)c1ccc(N=Nc2c(O)[nH]c3cc(Cl)ccc23)cc1	0	0	0	0	0	?
CCC(CO)Oc1cc(NC(=O)c2ccc(F)cc2)c2ncn(C(C)C)c2c1 (centres undefined)	0	0	?	50µM	0[0.501 µM]	0
CC(C)Oc1ccc(OCCSc2nc3ccccc3n2CC(=O)O)cc1	0	0	0	0	50.1µM	0
CC(C)NC(=O)Nc1cccc2c1O[C@H](CN(C)S(=O)(=O)c1ccccc1)[C@@H](C)CN([C@H](C)CO)C2=O	-	0	0	0	-	0
Cc1cc(C)cc(C(=O)NC(CC(N)=O)c2ccc(NC3CCCCCCC3)c([N+](=O)[O-])c2)c1 (centres undefined)	0	0	0	0	?	0
Nc1nc(Nc2cccc(F)c2)nc(NCCO)c1[N+](=O)[O-]	0	0	0	0	-	-63
CC1(C)Cc2c(C#N)c(N3CCCC3)nc(-c3ccco3)c2CO1	0	-	-	-	35µM	-
C=CCn1c(=S)[nH]c2cc(C(=O)Nc3ccc(F)cc3)ccc2c1=O	0	0	0	0	0	0
CSc1ccc(/C=C(/NC(=O)c2ccccc2)C(=O)NCCCn2ccnc2)cc1	?	0	0	0	0	0
Cn1cccc1CC(=O)NNC(=S)NC(=O)c1ccccc1Br	0	0	0	0	18µM	?
CC1Cc2c([nH]c3ccccc23)C2c3ccccc3CN12 (centres undefined)	0	0	0	?	25.1µM	0
CCCCNC(=O)c1cccc(C(=O)NCCCC)c1	0	0	0	0	0[12.7 µM]	-
c1ccc(COc2ccc(OCCCCN3CCCCC3)cc2)cc1	40µM	0	0	7.1µM	8.9µM	0
COc1cccc(-c2csc(NC3OC(=O)c4c3ccc(OC)c4OC)n2)c1 (centres undefined)	79µM	0	0	0	-	0
COc1cc(C=C2C(=O)OC(C)(C)OC2=O)cc(Cl)c1OCC(=O)Nc1ccccc1	0	0	?	?	0	0
Cc1nc(N)sc1-c1csc(N(C)c2ccc(O)cc2)n1	0	0	0	56µM	45µM	-
COc1ccc(N2C(=O)CC(Sc3nnnn3-c3ccc(F)cc3)C2=O)cc1 (centres undefined)	0	0	?	0	?	0
O=C(CCc1c[nH]c2ccccc12)N1CCN(c2ccc(O)cc2)CC1	0	?	27µM	0[11.4 µM]	35µM	0
O=c1[nH]c2ccccc2nc1C(Cl)c1ccccc1 (centres undefined)	56µM	-	-	-	?	-
CCOC(=O)C1CCN(Cc2ccc(OCc3ccccc3)c(OC)c2)CC1	0	0	0	0	50.1µM	0
Cc1ccc(/C=C(/NC(=O)c2ccccc2)C(=O)NCCc2c[nH]c3ccccc23)o1	?	0	0	0	45µM	0
SMILES	BAZ2B inh	HP1b chromo inh	PLK1 PBD inh	JMJD2A Tudor	G9a inh	PI5P4K alpha inh
Cc1cc(C)cc(C(=O)NC(CC(N)=O)c2ccc(NC3CCCCCCCCCCC3)c([N+](=O)[O-])c2)c1 (centres undefined)	?	0	0	?	44.7µM	0
COc1cccc(C(=O)NC(=S)Nc2ccc(Cl)c(C(=O)O)c2)c1	?	0	0	0	?	0
CCC1CCCCN1S(=O)(=O)c1cc(C(=O)Nc2ccc(C)c(F)c2)ccc1F (centres undefined)	0	0	-	0	0	-
C=CCn1c(SCC(=O)NC2CCCC2)nc2c([nH]c3ccccc32)c1=O	0	0	0	0	0	0
CC(=O)C1=C(O)C(=O)N(Cc2ccccc2)C1c1ccco1 (centres undefined)	?	0	0	?	50µM	0
O=C(O)c1ccccc1/C=N/NC(=O)c1cc(-c2ccco2)nc2ccccc12	20µM	?	?	50µM	14µM	-94
O=C(COC(=O)c1cccs1)NCc1ccco1	50µM	50µM	0	35µM	?	?
COc1cc(C)cc(C(=O)O)c1C1=C(O)c2cccc(O)c2C(=O)C1=O	56.2µM	0	?	79.4µM	?	-77.6
COc1cc(NC(=O)c2cccs2)c(C(=O)OCC(=O)NCc2ccco2)cc1OC	0	0	0	0	0[12.7 µM]	0
O=C(NCc1ccco1)c1ccc(Cn2c(=O)c3sccc3n(Cc3cccc(F)c3)c2=O)cc1	0	0	0	0	0	0
CC(C)[C@H]1CN=C2N(C[C@H](C)NC(=O)CCC3CCCCC3)[C@H](Cc3ccc(O)cc3)CN21	0	0	13.4µM	79.4µM	?	?
CCOc1ccc(-c2nn[nH]n2)cc1	?	0	27µM	50µM	0[2.33 µM]	0
CCOC(=O)C(Cc1ccccc1)C(=O)Nc1ccc(NC(=O)C(Cc2ccccc2)C(=O)OCC)cc1 (centres undefined)	0	0	0	0	0	0
O=C1C(=O)N(c2nccs2)C(c2ccccc2F)/C1=C(\O)c1ccc2c(c1)OCCO2 (centres undefined)	50µM	0	0	?	0[0.0925 µM]	0
O=C(CCCC(=O)NCc1ccccc1)NCc1ccccc1	0	0	0	0	0	0
COCc1nnc(NC(=O)COc2ccc3c(c2)OCO3)s1	0	?	17µM	0	22µM	0
Cc1ccc(Nc2ncnc3c2nc2n3CCCC2)c(Br)c1	0	0	-	0	0	-
O=c1[nH]nc(CNc2ccc(O)cc2)c2ccccc12	?	0	0	0	11µM	0
Cn1c(N)nc2nc[nH]c2c1=S	-	0	0	40µM	-	0
